# Results: the supplement of paper PMC10037445
# In all, about 2,900 compounds were measured (“NF-kB SEAP reporter activity, fold change vs agonist alone”: median about 0.99, highest 2% from about 2.6 on). Only a selection was taken, and the highest values are over-represented in it overall.
# Legend:
# RAW-Dual [1] = assay: NF-kB SEAP reporter activity, fold change vs agonist alone; higher = enhanced NF-kB activity
# How it was run: (§1)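 RAW-Dual macrophages (50,000 cells/well in DMEM, 384-well plates) received 50 nL of library stock by pin tool, then a PRR agonist 1 h later, and were kept at 37 °C, 5% CO2. After 20 hours, supernatant was read for IRF by QuantiLuc luminescence and for NF-κB by QuantiBlue absorbance at 620 nm. Reporter activity is fold change over agonist-alone wells. Cytotoxic wells had IncuCyte confluency below 70% of agonist controls in both mask sets.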
# RAW-Dual [2] = assay: NF-kB SEAP reporter activity, fold change vs agonist alone; cytotoxicity flag (confluency mask): not cytotoxic; higher = enhanced NF-kB activity
# How it was run: as §1
# RAW-Dual [3] = assay: NF-kB SEAP reporter activity, fold change vs agonist alone; cytotoxicity flag (confluency mask): cytotoxic (confluency <70% of control); higher = enhanced NF-kB activity
# How it was run: as §1
# [4] = library stock concentration (final ~1000-fold dilution): 10 mM, cytotoxicity flag (confluency mask): not cytotoxic, agonist: Imiquimod (TLR7) […]
# [5] = library stock concentration (final ~1000-fold dilution): 10 mM, cytotoxicity flag (confluency mask): not cytotoxic, agonist: MPLA (TLR4) […]
# [6] = library stock concentration (final ~1000-fold dilution): 10 mM, cytotoxicity flag (confluency mask): cytotoxic (confluency <70% of control), agonist: Imiquimod (TLR7) […]
# [7] = library stock concentration (final ~1000-fold dilution): 10 mM, cytotoxicity flag (confluency mask): cytotoxic (confluency <70% of control), agonist: MPLA (TLR4) […]
# [8] = agonist: ODN 1826 (TLR9) 0.5 ug/mL
# [9] = agonist: Pam2CSK4 (TLR2/6) 0.1 ug/mL
# [10] = agonist: Pam3CSK4 (TLR2/1) 0.1 ug/mL
smiles,measurement,setting,value
CC(=O)OC1(C(C)=O)CCC2C3C=C(Cl)C4=CC(=O)CCC4(C)C3CCC21C (stereo not given),NF-kB SEAP reporter activity,RAW-Dual [1]; [4],1.28
same,NF-kB SEAP reporter activity,RAW-Dual [1]; [5],1.12
Cc1nc(Nc2cnn(C3CCNCC3)c2)nc2c1N(C)C(=O)c1cc3ccccc3cc1N2C,NF-kB SEAP reporter activity,RAW-Dual [1]; [6],1.56
same,NF-kB SEAP reporter activity,RAW-Dual [1]; [7],2.88
Cc1ccc(Oc2ccnc3cc(-c4cnn(C5CCNCC5)c4)ccc23)cc1,NF-kB SEAP reporter activity,RAW-Dual [1]; [6],0.526
same,NF-kB SEAP reporter activity,RAW-Dual [1]; [7],0.922
CN1c2ccccc2C(=O)Nc2cnc(Nc3ccc(N4CCC(O)CC4)cc3)nc21 (library stock concentration (final ~1000-fold dilution): 10 mM),NF-kB SEAP reporter activity,RAW-Dual [2]; agonist: LPS (TLR4) 0.1 ug/mL,1.91
same,NF-kB SEAP reporter activity,RAW-Dual [2]; [8],1.18
same,NF-kB SEAP reporter activity,RAW-Dual [2]; [9],0.763
same,NF-kB SEAP reporter activity,RAW-Dual [2]; [10],0.946
Cc1nc(Nc2cnn(C3CCNCC3)c2)nc2c1N(C)C(=O)c1cc3ccccc3cc1N2C (library stock concentration (final ~1000-fold dilution): 10 mM),NF-kB SEAP reporter activity,RAW-Dual [3]; agonist: LPS (TLR4) 0.1 ug/mL,3.03
same,NF-kB SEAP reporter activity,RAW-Dual [3]; [8],0.387
same,NF-kB SEAP reporter activity,RAW-Dual [3]; [9],1.11
same,NF-kB SEAP reporter activity,RAW-Dual [3]; [10],2.25
Cc1ccc(Oc2ccnc3cc(-c4cnn(C5CCNCC5)c4)ccc23)cc1 (library stock concentration (final ~1000-fold dilution): 10 mM),NF-kB SEAP reporter activity,RAW-Dual [3]; agonist: LPS (TLR4) 0.1 ug/mL,0.433
same,NF-kB SEAP reporter activity,RAW-Dual [3]; [8],0.213
same,NF-kB SEAP reporter activity,RAW-Dual [3]; [9],0.181
same,NF-kB SEAP reporter activity,RAW-Dual [3]; [10],0.175
CN1c2ccccc2C(=O)Nc2cnc(Nc3ccc(N4CCC(O)CC4)cc3)nc21,NF-kB SEAP reporter activity,RAW-Dual [1]; [4],0.788
same,NF-kB SEAP reporter activity,RAW-Dual [1]; [5],1.02
CC1CC(=O)c2c(ccc3c2C(=O)c2cccc(O)c2C3=O)C1 (stereo not given),NF-kB SEAP reporter activity,RAW-Dual [1]; [4],1.02
same,NF-kB SEAP reporter activity,RAW-Dual [1]; [5],1.26
CC1CC(=O)c2c(ccc3c2C(=O)c2cccc(O)c2C3=O)C1 (stereo not given) (library stock concentration (final ~1000-fold dilution): 10 mM),NF-kB SEAP reporter activity,RAW-Dual [2]; agonist: LPS (TLR4) 0.1 ug/mL,1.64
same,NF-kB SEAP reporter activity,RAW-Dual [2]; [8],1.14
same,NF-kB SEAP reporter activity,RAW-Dual [2]; [9],1.09
same,NF-kB SEAP reporter activity,RAW-Dual [2]; [10],0.991
CC(NC(=O)C(NC(=O)OCc1ccccc1)C(C)C)C(=O)NC(CC(=O)O)C(=O)CF (stereo not given) (library stock concentration (final ~1000-fold dilution): 10 mM),NF-kB SEAP reporter activity,RAW-Dual [2]; agonist: LPS (TLR4) 0.1 ug/mL,1.23
same,NF-kB SEAP reporter activity,RAW-Dual [2]; [8],0.939
same,NF-kB SEAP reporter activity,RAW-Dual [2]; [9],0.948
same,NF-kB SEAP reporter activity,RAW-Dual [2]; [10],1.03
CC(NC(=O)C(NC(=O)OCc1ccccc1)C(C)C)C(=O)NC(CC(=O)O)C(=O)CF (stereo not given),NF-kB SEAP reporter activity,RAW-Dual [1]; [4],0.964
same,NF-kB SEAP reporter activity,RAW-Dual [1]; [5],0.934
CCCC1CC(C(=O)NC(C(C)Cl)C2OC(SC)C(O)C(O)C2O)N(C)C1.Cl.O (stereo not given) (library stock concentration (final ~1000-fold dilution): 10 mM),NF-kB SEAP reporter activity,RAW-Dual [2]; agonist: LPS (TLR4) 0.1 ug/mL,1.29
same,NF-kB SEAP reporter activity,RAW-Dual [2]; [8],0.918
same,NF-kB SEAP reporter activity,RAW-Dual [2]; [9],0.831
same,NF-kB SEAP reporter activity,RAW-Dual [2]; [10],0.973
CCCC1CC(C(=O)NC(C(C)Cl)C2OC(SC)C(O)C(O)C2O)N(C)C1.Cl.O (stereo not given),NF-kB SEAP reporter activity,RAW-Dual [1]; [5],1.07
C/C(=N\NC(=O)c1cccc(S(=O)(=O)N2CCOCC2)c1)c1cc(Cl)ccc1O (library stock concentration (final ~1000-fold dilution): 10 mM),NF-kB SEAP reporter activity,RAW-Dual [2]; agonist: LPS (TLR4) 0.1 ug/mL,2.6
same,NF-kB SEAP reporter activity,RAW-Dual [2]; [8],1.9
same,NF-kB SEAP reporter activity,RAW-Dual [2]; [9],1.52
same,NF-kB SEAP reporter activity,RAW-Dual [2]; [10],2.48
C/C(=N\NC(=O)c1cccc(S(=O)(=O)N2CCOCC2)c1)c1cc(Cl)ccc1O,NF-kB SEAP reporter activity,RAW-Dual [1]; [4],1.53
same,NF-kB SEAP reporter activity,RAW-Dual [1]; [5],1.65
O=C(Nc1cccc(Br)c1)c1cccc(S(=O)(=O)N2CCCCCC2)c1 (library stock concentration (final ~1000-fold dilution): 10 mM),NF-kB SEAP reporter activity,RAW-Dual [2]; agonist: LPS (TLR4) 0.1 ug/mL,0.803
same,NF-kB SEAP reporter activity,RAW-Dual [2]; [8],1.79
same,NF-kB SEAP reporter activity,RAW-Dual [2]; [9],1.02
same,NF-kB SEAP reporter activity,RAW-Dual [2]; [10],0.939
O=C(Nc1cccc(Br)c1)c1cccc(S(=O)(=O)N2CCCCCC2)c1,NF-kB SEAP reporter activity,RAW-Dual [1]; [4],1.56
same,NF-kB SEAP reporter activity,RAW-Dual [1]; [5],1.26
O=C(O)CCn1c2c(c3ccccc31)CC(NS(=O)(=O)c1ccc(F)cc1)CC2 (stereo not given),NF-kB SEAP reporter activity,RAW-Dual [1]; [5],1.07
O=C(O)CCn1c2c(c3ccccc31)CC(NS(=O)(=O)c1ccc(F)cc1)CC2 (stereo not given) (library stock concentration (final ~1000-fold dilution): 10 mM),NF-kB SEAP reporter activity,RAW-Dual [2]; agonist: LPS (TLR4) 0.1 ug/mL,1.07
same,NF-kB SEAP reporter activity,RAW-Dual [2]; [8],0.99
same,NF-kB SEAP reporter activity,RAW-Dual [2]; [9],1.13
same,NF-kB SEAP reporter activity,RAW-Dual [2]; [10],1.07
COc1ccc(/C=C\c2cc(OC)c(OC)c(OC)c2)cc1O,NF-kB SEAP reporter activity,RAW-Dual [1]; [4],1.63
same,NF-kB SEAP reporter activity,RAW-Dual [1]; [5],2.07
COc1cc(C=CC(=O)CC(=O)C=Cc2ccc(O)c(OC)c2)ccc1O (library stock concentration (final ~1000-fold dilution): 100 mM),NF-kB SEAP reporter activity,RAW-Dual [2]; agonist: LPS (TLR4) 0.1 ug/mL,0.303
same,NF-kB SEAP reporter activity,RAW-Dual [2]; [8],0.197
same,NF-kB SEAP reporter activity,RAW-Dual [2]; [9],0.13
same,NF-kB SEAP reporter activity,RAW-Dual [2]; [10],0.242
COc1ccc(C=Cc2cc(OC)c(OC)c(OC)c2)cc1OP(=O)(O)O,NF-kB SEAP reporter activity,"RAW-Dual [1]; library stock concentration (final ~1000-fold dilution): 10 mM water, cytotoxicity flag (confluency mask): cytotoxic (confluency <70% of control), agonist: Imiquimod (TLR7) […]",1.67
same,NF-kB SEAP reporter activity,"RAW-Dual [1]; library stock concentration (final ~1000-fold dilution): 10 mM water, cytotoxicity flag (confluency mask): cytotoxic (confluency <70% of control), agonist: MPLA (TLR4) […]",2.09
COc1ccc(C=Cc2cc(OC)c(OC)c(OC)c2)cc1OP(=O)(O)O (library stock concentration (final ~1000-fold dilution): 10 mM water),NF-kB SEAP reporter activity,RAW-Dual [3]; agonist: LPS (TLR4) 0.1 ug/mL,5.99
same,NF-kB SEAP reporter activity,RAW-Dual [3]; [8],2.48
same,NF-kB SEAP reporter activity,RAW-Dual [3]; [9],2.34
same,NF-kB SEAP reporter activity,RAW-Dual [3]; [10],2.65
COc1ccc(C(=O)C=Cc2cc(OC)c(OC)c(OC)c2)cc1OC (library stock concentration (final ~1000-fold dilution): 20 mM),NF-kB SEAP reporter activity,RAW-Dual [3]; agonist: LPS (TLR4) 0.1 ug/mL,0.326
same,NF-kB SEAP reporter activity,RAW-Dual [3]; [8],0.215
same,NF-kB SEAP reporter activity,RAW-Dual [3]; [9],0.0975
same,NF-kB SEAP reporter activity,RAW-Dual [3]; [10],0.176
COc1ccc(/C=C\c2cc(OC)c(OC)c(OC)c2)cc1O (library stock concentration (final ~1000-fold dilution): 10 mM),NF-kB SEAP reporter activity,RAW-Dual [2]; agonist: LPS (TLR4) 0.1 ug/mL,4.68
same,NF-kB SEAP reporter activity,RAW-Dual [2]; [8],2.84
same,NF-kB SEAP reporter activity,RAW-Dual [2]; [9],1.69
same,NF-kB SEAP reporter activity,RAW-Dual [2]; [10],2.62
COc1ccc(C(=O)C=Cc2cc(OC)c(OC)c(OC)c2)cc1OC,NF-kB SEAP reporter activity,"RAW-Dual [1]; library stock concentration (final ~1000-fold dilution): 20 mM, cytotoxicity flag (confluency mask): cytotoxic (confluency <70% of control), agonist: Imiquimod (TLR7) […]",0.192
same,NF-kB SEAP reporter activity,"RAW-Dual [1]; library stock concentration (final ~1000-fold dilution): 20 mM, cytotoxicity flag (confluency mask): cytotoxic (confluency <70% of control), agonist: MPLA (TLR4) […]",0.302
COc1cc(/C=C/C(=O)O)ccc1O,NF-kB SEAP reporter activity,RAW-Dual [1]; [4],0.903
same,NF-kB SEAP reporter activity,RAW-Dual [1]; [5],1.09
COc1cc(C=CC(=O)CC(=O)C=Cc2ccc(O)c(OC)c2)ccc1O,NF-kB SEAP reporter activity,"RAW-Dual [1]; library stock concentration (final ~1000-fold dilution): 100 mM, cytotoxicity flag (confluency mask): not cytotoxic, agonist: Imiquimod (TLR7) […]",0.155
same,NF-kB SEAP reporter activity,"RAW-Dual [1]; library stock concentration (final ~1000-fold dilution): 100 mM, cytotoxicity flag (confluency mask): not cytotoxic, agonist: MPLA (TLR4) […]",0.257
COc1cc(/C=C/C(=O)O)ccc1O (library stock concentration (final ~1000-fold dilution): 10 mM),NF-kB SEAP reporter activity,RAW-Dual [2]; agonist: LPS (TLR4) 0.1 ug/mL,1.16
same,NF-kB SEAP reporter activity,RAW-Dual [2]; [8],1.12
same,NF-kB SEAP reporter activity,RAW-Dual [2]; [9],1.17
same,NF-kB SEAP reporter activity,RAW-Dual [2]; [10],1.04
COc1ccc(/C=C/C(=O)O)cc1OC (library stock concentration (final ~1000-fold dilution): 10 mM),NF-kB SEAP reporter activity,RAW-Dual [2]; agonist: LPS (TLR4) 0.1 ug/mL,1.43
same,NF-kB SEAP reporter activity,RAW-Dual [2]; [8],1.15
same,NF-kB SEAP reporter activity,RAW-Dual [2]; [9],1.15
same,NF-kB SEAP reporter activity,RAW-Dual [2]; [10],1.14
COc1ccc(/C=C/C(=O)O)cc1OC,NF-kB SEAP reporter activity,RAW-Dual [1]; [4],0.805
same,NF-kB SEAP reporter activity,RAW-Dual [1]; [5],1.05
